# Measurements from the supplement of paper PMC11732987, “Enantioselective OTUD7B fragment discovery through chemoproteomics screening and high-throughput optimisation” (Communications Chemistry, 2025).
# A number with no mark means an inactive call.
# Experiments:
# Test in all cases: log2 ratio of Biotin-Ahx-Ub-VS probe labelling (fragment/DMSO); higher = less target engagement (more negative = stronger competition), active = hit call of the paper (q ≤ 0.05, log2 ratio ≤ -1)
# Settings in all cases: compound concentration: 200 uM; treatment time: 3 h
# OTUD6B = target: T1, OTUD6B (UniProt Q8N6M0)
# T1 sequence (whole entry): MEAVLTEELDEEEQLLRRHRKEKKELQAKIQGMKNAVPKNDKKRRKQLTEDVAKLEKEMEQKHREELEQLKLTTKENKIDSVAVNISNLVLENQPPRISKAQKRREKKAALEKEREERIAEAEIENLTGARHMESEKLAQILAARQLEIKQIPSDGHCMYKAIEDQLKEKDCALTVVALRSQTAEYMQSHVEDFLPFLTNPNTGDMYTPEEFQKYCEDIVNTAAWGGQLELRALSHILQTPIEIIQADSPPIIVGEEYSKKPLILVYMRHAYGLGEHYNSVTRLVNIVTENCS
# Method in brief: (§1)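 Triplicate samples of HEK293T lysate, 495 µg each, received fragment at 200 µM or vehicle for 3 h, followed by Biotin-Ahx-Ub-VS (0.5 µM final) for 1 h. After NeutrAvidin enrichment of labelled DUBs and LysC/trypsin digestion, peptides were run by diaPASEF LC-MS/MS. The values are average log2 fragment/vehicle ratios from global-median-normalised Spectronaut label-free quantities, tested by unpaired t-test on proteins having ≥2 unique peptides.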
# OTUD7B = target: T2, OTUD7B (UniProt Q6GQQ9)
# T2 sequence (whole entry): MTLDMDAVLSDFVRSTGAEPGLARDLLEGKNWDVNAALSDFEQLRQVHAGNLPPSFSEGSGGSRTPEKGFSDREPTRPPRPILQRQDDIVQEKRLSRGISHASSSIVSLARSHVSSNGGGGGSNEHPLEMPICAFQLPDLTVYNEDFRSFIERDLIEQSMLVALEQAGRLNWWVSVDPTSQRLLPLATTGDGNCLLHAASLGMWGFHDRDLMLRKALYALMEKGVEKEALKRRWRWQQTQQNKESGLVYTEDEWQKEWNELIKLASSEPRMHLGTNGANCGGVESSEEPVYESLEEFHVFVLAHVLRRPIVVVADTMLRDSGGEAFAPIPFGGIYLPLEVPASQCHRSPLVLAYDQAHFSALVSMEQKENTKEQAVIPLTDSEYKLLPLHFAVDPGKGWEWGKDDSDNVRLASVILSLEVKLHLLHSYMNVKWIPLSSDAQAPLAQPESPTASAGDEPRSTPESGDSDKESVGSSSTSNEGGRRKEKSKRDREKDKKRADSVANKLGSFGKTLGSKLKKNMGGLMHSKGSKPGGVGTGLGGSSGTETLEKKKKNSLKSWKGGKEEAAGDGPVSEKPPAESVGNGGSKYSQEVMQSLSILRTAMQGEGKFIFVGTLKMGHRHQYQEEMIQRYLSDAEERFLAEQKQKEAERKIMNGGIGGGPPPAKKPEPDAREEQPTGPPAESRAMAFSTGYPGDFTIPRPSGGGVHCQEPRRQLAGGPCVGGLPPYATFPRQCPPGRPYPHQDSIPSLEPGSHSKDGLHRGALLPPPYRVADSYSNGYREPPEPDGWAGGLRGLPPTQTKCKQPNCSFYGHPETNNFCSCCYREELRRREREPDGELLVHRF
# Method in brief: as §1
# PRPF8 = PRPF8 (UniProt Q6P2Q9)
# Method in brief: as §1
# PSMD7 = target: T3, PSMD7 (UniProt P51665)
# T3 sequence (whole entry): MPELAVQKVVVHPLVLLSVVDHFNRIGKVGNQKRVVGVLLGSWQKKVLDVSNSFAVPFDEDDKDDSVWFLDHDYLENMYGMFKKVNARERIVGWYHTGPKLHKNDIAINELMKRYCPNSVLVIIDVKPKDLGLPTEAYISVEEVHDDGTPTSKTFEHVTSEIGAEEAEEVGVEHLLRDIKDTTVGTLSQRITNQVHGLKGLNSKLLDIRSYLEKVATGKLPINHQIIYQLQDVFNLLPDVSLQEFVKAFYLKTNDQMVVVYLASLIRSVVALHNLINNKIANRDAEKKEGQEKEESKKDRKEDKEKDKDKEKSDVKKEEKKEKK
# Method in brief: as §1
# UCHL1 = UCHL1 (UniProt P09936)
# Sequence of UCHL1 (P09936 whole entry, looked up): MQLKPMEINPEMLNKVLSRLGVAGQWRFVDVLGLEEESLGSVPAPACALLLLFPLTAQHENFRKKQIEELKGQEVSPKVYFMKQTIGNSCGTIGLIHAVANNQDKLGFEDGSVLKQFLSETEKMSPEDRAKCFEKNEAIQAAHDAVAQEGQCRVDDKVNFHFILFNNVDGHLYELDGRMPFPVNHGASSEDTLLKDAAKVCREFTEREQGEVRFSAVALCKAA
# Method in brief: as §1
# UCHL3 = target: T4, UCHL3 (UniProt P15374)
# T4 sequence (whole entry): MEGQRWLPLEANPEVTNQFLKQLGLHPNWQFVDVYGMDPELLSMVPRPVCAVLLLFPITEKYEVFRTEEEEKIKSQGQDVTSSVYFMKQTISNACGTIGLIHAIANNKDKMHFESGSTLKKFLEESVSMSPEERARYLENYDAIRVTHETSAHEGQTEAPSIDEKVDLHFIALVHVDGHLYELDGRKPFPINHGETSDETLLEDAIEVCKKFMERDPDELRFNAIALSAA
# Method in brief: as §1
# UCHL5 = target: T5, UCHL5 (UniProt Q9Y5K5)
# T5 sequence (whole entry): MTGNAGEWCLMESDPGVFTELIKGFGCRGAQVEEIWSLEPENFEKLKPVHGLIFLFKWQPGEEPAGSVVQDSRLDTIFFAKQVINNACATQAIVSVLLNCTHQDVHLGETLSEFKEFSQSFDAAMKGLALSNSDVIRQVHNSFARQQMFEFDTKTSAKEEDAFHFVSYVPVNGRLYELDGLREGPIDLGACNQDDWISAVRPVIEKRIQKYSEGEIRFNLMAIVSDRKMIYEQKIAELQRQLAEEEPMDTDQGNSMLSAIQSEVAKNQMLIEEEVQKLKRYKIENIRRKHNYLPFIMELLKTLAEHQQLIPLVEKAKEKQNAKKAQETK
# Method in brief: as §1
# USP10 = USP10 (UniProt Q14694)
# Sequence of USP10 (Q14694 whole entry): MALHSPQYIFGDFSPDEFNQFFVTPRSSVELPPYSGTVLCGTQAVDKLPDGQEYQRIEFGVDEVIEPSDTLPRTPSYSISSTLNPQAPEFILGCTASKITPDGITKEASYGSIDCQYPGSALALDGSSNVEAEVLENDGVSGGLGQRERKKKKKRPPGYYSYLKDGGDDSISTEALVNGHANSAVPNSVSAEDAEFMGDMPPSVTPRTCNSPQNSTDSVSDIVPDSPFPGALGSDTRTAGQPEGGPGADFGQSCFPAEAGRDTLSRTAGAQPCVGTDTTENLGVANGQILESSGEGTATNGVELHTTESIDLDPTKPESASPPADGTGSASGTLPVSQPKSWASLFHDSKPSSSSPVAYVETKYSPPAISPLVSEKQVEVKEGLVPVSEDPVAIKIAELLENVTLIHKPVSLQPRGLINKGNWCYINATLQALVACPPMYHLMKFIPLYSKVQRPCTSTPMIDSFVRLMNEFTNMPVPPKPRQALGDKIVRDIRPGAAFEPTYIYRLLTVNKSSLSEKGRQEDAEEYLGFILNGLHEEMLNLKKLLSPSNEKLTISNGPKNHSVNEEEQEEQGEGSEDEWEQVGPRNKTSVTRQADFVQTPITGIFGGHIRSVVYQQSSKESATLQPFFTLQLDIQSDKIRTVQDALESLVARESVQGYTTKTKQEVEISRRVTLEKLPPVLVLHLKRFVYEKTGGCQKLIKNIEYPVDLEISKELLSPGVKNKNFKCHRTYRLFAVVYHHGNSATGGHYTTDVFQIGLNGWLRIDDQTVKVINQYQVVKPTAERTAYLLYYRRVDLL
# Method in brief: as §1
# USP15 = target: T6, USP15 (UniProt Q9Y4E8)
# T6 sequence (whole entry): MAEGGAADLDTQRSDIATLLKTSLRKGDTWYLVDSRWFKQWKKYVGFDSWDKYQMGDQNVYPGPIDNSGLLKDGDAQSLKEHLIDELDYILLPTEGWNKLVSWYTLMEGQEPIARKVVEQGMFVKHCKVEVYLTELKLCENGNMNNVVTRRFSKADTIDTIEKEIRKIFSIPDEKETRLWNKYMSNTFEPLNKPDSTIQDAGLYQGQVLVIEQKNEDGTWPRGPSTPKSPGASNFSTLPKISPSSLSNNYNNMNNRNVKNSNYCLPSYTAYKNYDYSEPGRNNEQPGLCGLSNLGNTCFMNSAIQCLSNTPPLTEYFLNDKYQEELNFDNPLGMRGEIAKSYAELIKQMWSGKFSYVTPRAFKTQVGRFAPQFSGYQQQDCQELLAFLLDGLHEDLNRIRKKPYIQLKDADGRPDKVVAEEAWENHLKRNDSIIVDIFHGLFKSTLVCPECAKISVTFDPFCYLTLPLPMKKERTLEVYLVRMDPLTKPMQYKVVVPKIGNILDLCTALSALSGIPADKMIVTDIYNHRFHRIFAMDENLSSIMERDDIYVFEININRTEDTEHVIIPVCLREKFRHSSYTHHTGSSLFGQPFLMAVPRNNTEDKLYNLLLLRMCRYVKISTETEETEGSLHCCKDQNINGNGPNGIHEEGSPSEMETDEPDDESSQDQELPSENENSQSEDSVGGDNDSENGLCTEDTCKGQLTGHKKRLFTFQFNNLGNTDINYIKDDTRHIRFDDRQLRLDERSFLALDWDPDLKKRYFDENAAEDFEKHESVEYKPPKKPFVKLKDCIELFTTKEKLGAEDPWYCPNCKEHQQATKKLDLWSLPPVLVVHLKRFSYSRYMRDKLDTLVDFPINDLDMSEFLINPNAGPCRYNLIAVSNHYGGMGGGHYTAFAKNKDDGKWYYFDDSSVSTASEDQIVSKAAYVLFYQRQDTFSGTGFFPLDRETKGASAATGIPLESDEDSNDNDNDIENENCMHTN
# Method in brief: as §1
# USP16 = USP16 (UniProt Q9Y5T5)
# Sequence of USP16 (Q9Y5T5 whole entry, looked up): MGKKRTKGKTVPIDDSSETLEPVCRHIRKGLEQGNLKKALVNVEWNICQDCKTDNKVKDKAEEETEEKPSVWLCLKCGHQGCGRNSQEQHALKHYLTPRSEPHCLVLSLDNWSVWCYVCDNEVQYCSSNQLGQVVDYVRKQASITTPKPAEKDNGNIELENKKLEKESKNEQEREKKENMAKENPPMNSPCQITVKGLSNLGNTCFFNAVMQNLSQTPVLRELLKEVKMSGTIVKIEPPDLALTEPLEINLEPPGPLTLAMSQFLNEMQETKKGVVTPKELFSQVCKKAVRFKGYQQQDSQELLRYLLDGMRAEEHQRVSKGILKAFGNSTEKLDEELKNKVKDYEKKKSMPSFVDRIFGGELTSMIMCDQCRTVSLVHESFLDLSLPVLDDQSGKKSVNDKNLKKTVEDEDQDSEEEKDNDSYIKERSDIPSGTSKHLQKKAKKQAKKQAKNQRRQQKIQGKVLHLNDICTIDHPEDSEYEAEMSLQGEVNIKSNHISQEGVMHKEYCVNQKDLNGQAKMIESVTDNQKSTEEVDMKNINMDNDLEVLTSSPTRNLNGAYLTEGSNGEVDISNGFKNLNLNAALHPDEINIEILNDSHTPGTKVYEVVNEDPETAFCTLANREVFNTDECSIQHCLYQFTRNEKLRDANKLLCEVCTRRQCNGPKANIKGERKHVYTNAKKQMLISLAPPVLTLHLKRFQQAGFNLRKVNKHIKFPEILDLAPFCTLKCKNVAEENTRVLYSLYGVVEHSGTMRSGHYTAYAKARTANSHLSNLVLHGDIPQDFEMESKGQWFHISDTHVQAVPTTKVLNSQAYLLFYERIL
# Method in brief: as §1
compound,measurement,setting,value
O=C(CCl)N1CCCC2CCCCC21 (stereo not given),log2 ratio of Biotin-Ahx-Ub-VS probe labelling,OTUD6B,0.111
same,log2 ratio of Biotin-Ahx-Ub-VS probe labelling,OTUD7B,-0.246
same,log2 ratio of Biotin-Ahx-Ub-VS probe labelling,PRPF8,0.0617
same,log2 ratio of Biotin-Ahx-Ub-VS probe labelling,PSMD7,-0.09
same,log2 ratio of Biotin-Ahx-Ub-VS probe labelling,UCHL1,-1.06 (active)
same,log2 ratio of Biotin-Ahx-Ub-VS probe labelling,UCHL3,0.0783
same,log2 ratio of Biotin-Ahx-Ub-VS probe labelling,UCHL5,-0.193
same,log2 ratio of Biotin-Ahx-Ub-VS probe labelling,USP10,-0.167
same,log2 ratio of Biotin-Ahx-Ub-VS probe labelling,USP15,-0.1
same,log2 ratio of Biotin-Ahx-Ub-VS probe labelling,USP16,-0.257
